Among the test systems are SK-MEL-2 melanoma; EKVX NSCLC; SN12C renal; UO-31 renal; TK-10 renal; ACHN renal; CAKI-1 renal; A498 renal; CCRF-CEM leukemia; MOLT-4 leukemia.
Test in all cases: NCI-60 one-dose screen, 48 h (100 = growth as untreated, 0 = no growth, -100 = all killed)
Conditions in all cases: 10 µM unless noted

This is an account of results in PubChem BioAssay (NCI).

The panel holds about 83,000 compounds, 20% with a hit somewhere; the sample as a whole holds those more often.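 How to read the values: 0–100, growth inhibition (40 = 60% inhibited); 0, no net growth; -100 to 0, cell death (-40 = 40% of starting cells died; -100 = all dead).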 Values without a mark were called inactive. The source made the active and inactive calls. The calls were made as follows: active = growth percent below 10; inactive = the rest.

For `O=C(Nc1nc(-c2ccc(Cl)cc2)nc2c1sc(=S)n2-c1ccccc1)C(F)(F)F`, the growth with SK-MEL-2 melanoma is 43.3%; with EKVX NSCLC, 55%; with SN12C renal it was 57%; in the assay with UO-31 renal, -41.9% (active); in the assay on TK-10 renal, -31.9% (active); in the assay with ACHN renal it was -48.5% (active). The growth was 20.2% in the assay with CAKI-1 renal, -8.62% (active) in the assay on A498 renal, 72.2% with CCRF-CEM leukemia and 82.6% with MOLT-4 leukemia.

With `N#CC1=C(N)Oc2c(sc3c(Br)cccc23)C1c1ccc(Cl)cc1` (stereo not given), the growth was -2.16% (active) in the assay on SK-MEL-2 melanoma; 34.3% in the assay on EKVX NSCLC; 30% in the assay on SN12C renal; 34.2% with UO-31 renal; 37.8% in the assay with TK-10 renal; 43.6% with ACHN renal. Also, the growth with CAKI-1 renal is 39.3%; in the assay with A498 renal, 16.3%; in the assay with CCRF-CEM leukemia, 13.7%; with MOLT-4 leukemia, 3.26% (active).

Regarding `Cc1sc2nc(NCCc3c[nH]c4ccc(Cl)cc34)[nH]c(=O)c2c1C`, the growth with SK-MEL-2 melanoma was 78.5%; in the assay on EKVX NSCLC, 41.7%; in the assay on SN12C renal, 51.7%; in the assay on UO-31 renal, 18.6%; with TK-10 renal it was 63.9%; in the assay on ACHN renal it was 42.9%. Moreover, the growth in the assay with CAKI-1 renal was 12%; in the assay on A498 renal, 69.4%; in the assay with CCRF-CEM leukemia, 33.9%; with MOLT-4 leukemia, 38.7%.

As for `COc1ccc(C(=O)N2c3ccccc3Sc3ccccc32)c(OC)c1`, the growth in the assay with SK-MEL-2 melanoma was 38.3%; with EKVX NSCLC it was 34%; in the assay on SN12C renal, 51.6%; with UO-31 renal, 48.3%; with TK-10 renal, 55.8%; in the assay with ACHN renal it was 43.5%. Also, the growth is 36.8% in the assay with CAKI-1 renal, 5.16% (active) in the assay with A498 renal, 16.5% in the assay with CCRF-CEM leukemia and 12% in the assay on MOLT-4 leukemia.

For `COc1ccc(C2=Nc3c(N)nc(N)nc3NC(c3cccc(Nc4ccnc5cc(C(F)(F)F)ccc45)c3)C2)cc1` (stereo not given), the growth in the assay on SK-MEL-2 melanoma was 75.5%; in the assay on EKVX NSCLC it was 72.3%; in the assay with SN12C renal, 75.7%; with UO-31 renal, 70%; in the assay with TK-10 renal it was 108%; with ACHN renal it was 96.4%. Moreover, the growth is 60.7% with CAKI-1 renal, 84.7% with A498 renal, 53.9% in the assay on CCRF-CEM leukemia and 24.3% in the assay on MOLT-4 leukemia.

Take `O=C(Nc1cccc(Cl)c1)Nc1cccc(Cn2c(=O)[nH]c3ccc(Oc4ncccn4)cc3c2=O)c1`: the growth is 69.6% in the assay on SK-MEL-2 melanoma; 72.4% in the assay with EKVX NSCLC; 76% with SN12C renal; 61.8% in the assay on UO-31 renal; 68.9% in the assay with TK-10 renal; 72.2% in the assay with ACHN renal. For the same molecule, the growth is 63.8% in the assay with CAKI-1 renal, 48.7% in the assay on A498 renal, 32.6% in the assay on CCRF-CEM leukemia and 6.46% (active) with MOLT-4 leukemia.

With `CC(=O)Oc1ccc(C)cc1C`, the growth in the assay with SK-MEL-2 melanoma was 99.7%; with EKVX NSCLC it was 112%; in the assay with SN12C renal, 102%; in the assay on UO-31 renal, 85.7%; with TK-10 renal, 102%; in the assay on ACHN renal, 101%. The growth in the assay on CAKI-1 renal is 101%; with A498 renal, 87.4%; in the assay with CCRF-CEM leukemia it was 102%; in the assay with MOLT-4 leukemia it was 106%.

Take `CS(=O)(=O)Nc1cncc(-c2ccc3ncnc(Nc4cncc(Cl)c4)c3c2)c1`: the growth with SK-MEL-2 melanoma is 67.6%; in the assay with EKVX NSCLC, 96.1%; in the assay on SN12C renal it was 84.3%; with UO-31 renal, 77.7%; in the assay on TK-10 renal, 65.2%; in the assay with ACHN renal, 96%. For the same molecule, the growth is 94.9% in the assay on CAKI-1 renal, 70.5% in the assay with A498 renal, 35.7% in the assay with CCRF-CEM leukemia and 78.4% with MOLT-4 leukemia.

Regarding `CN1C(=O)/C(=C\c2c(Cl)cccc2Cl)c2ccccc21`, the growth with SK-MEL-2 melanoma is 97.7%; in the assay on EKVX NSCLC, 87.6%; in the assay on SN12C renal it was 94.8%; with UO-31 renal, 75.4%; in the assay with TK-10 renal it was 89.4%; in the assay with ACHN renal it was 97.2%. The growth with CAKI-1 renal was 68.3%; in the assay on A498 renal it was 55.4%; in the assay with CCRF-CEM leukemia it was 89.5%; in the assay with MOLT-4 leukemia, 79.4%.

`CCOC(=O)C1=C(C)NC(=O)NC1c1c(Cl)n(CCCl)c2ccccc12` (stereo not given): the growth in the assay with SK-MEL-2 melanoma is 106%; in the assay on EKVX NSCLC, 97.8%; in the assay with SN12C renal, 101%; in the assay on UO-31 renal, 68.5%; with TK-10 renal, 34.1%; in the assay with ACHN renal it was 99%. The growth is 86.6% in the assay with CAKI-1 renal, 95.3% with A498 renal, -54.5% (active) with CCRF-CEM leukemia and 103% in the assay on MOLT-4 leukemia.

Turning to `Cn1ccnc1C(=O)/C=C/c1ccc(CC(=O)Nc2cc(C(F)(F)F)cc(C(F)(F)F)c2)cc1`, the growth was 102% with SK-MEL-2 melanoma; 89.8% in the assay on EKVX NSCLC; 67.4% with SN12C renal; 63.2% with UO-31 renal; 106% in the assay on TK-10 renal; 84.5% in the assay with ACHN renal. Moreover, the growth was 76.4% in the assay with CAKI-1 renal, 90% with A498 renal, 47.5% in the assay on CCRF-CEM leukemia and 14.7% in the assay on MOLT-4 leukemia.

`CCOC(=O)[C@@H]1CSC(CC)=C(C(=O)O)N1`: the growth in the assay with SK-MEL-2 melanoma was 111%; with EKVX NSCLC it was 105%; in the assay with SN12C renal, 98.4%; in the assay on UO-31 renal, 85.1%; in the assay with TK-10 renal it was 110%; in the assay on ACHN renal it was 97.6%. Moreover, the growth in the assay with CAKI-1 renal is 97.1%; with A498 renal it was 108%; in the assay on CCRF-CEM leukemia, -12.6% (active); in the assay on MOLT-4 leukemia it was -5.82% (active).

As to `Nc1ncnc2c1C(c1ccccc1)c1ccc3ccccc3c1O2` (stereo not given), the growth with SK-MEL-2 melanoma was 91.1%; in the assay on EKVX NSCLC, 90.6%; in the assay on SN12C renal, 73.6%; in the assay with UO-31 renal, 56.5%; in the assay on TK-10 renal it was 96%; in the assay on ACHN renal it was 80.9%. Besides, the growth was 81.1% in the assay on CAKI-1 renal, 94.7% in the assay on A498 renal, 91.6% in the assay with CCRF-CEM leukemia and 68.4% with MOLT-4 leukemia.

Turning to `O=C1/C(=C/c2cn(-c3ccccc3)nc2-c2ccccc2)SC(=S)N1C1CCCCC1`, the growth in the assay on SK-MEL-2 melanoma was 108%; in the assay on EKVX NSCLC it was 97.4%; in the assay with SN12C renal, 92.9%; with UO-31 renal, 94.2%; in the assay on TK-10 renal it was 117%; with ACHN renal, 102%. The growth in the assay with CAKI-1 renal was 85.2%; in the assay on A498 renal, 66.9%; with CCRF-CEM leukemia, 107%; with MOLT-4 leukemia, 108%.

For the molecule `COc1cc2c(c(OC)c1OC)CCC(c1cccc(C(=O)Nc3ccc(C#N)cc3)c1)O2` (stereo not given), the growth in the assay on SK-MEL-2 melanoma is 50.7%; with EKVX NSCLC, 60.1%; with SN12C renal, 46.6%; with UO-31 renal, 25%; with TK-10 renal it was 57.6%; with ACHN renal it was 39.8%. The growth was 43.4% in the assay with CAKI-1 renal, 50.8% in the assay on A498 renal, 10.5% in the assay on CCRF-CEM leukemia and -14.4% (active) in the assay with MOLT-4 leukemia.

As for `CN(C)Cc1ccc(O)c(C(=O)O)c1`, the growth in the assay with SK-MEL-2 melanoma was 124%; in the assay on EKVX NSCLC, 101%; in the assay with SN12C renal, 109%; in the assay on UO-31 renal it was 96.4%; in the assay with TK-10 renal it was 70.7%; with ACHN renal it was 101%. Further, the growth in the assay with CAKI-1 renal was 92.8%; in the assay on A498 renal, 104%; in the assay with CCRF-CEM leukemia, 103%; in the assay with MOLT-4 leukemia, 101%.

Regarding `Nc1nc(-c2ccc(Cl)cc2)nc2c1sc(=S)n2-c1ccccc1`, the growth was 83.7% in the assay on SK-MEL-2 melanoma; 40.7% in the assay with EKVX NSCLC; 53.2% with SN12C renal; -38.4% (active) in the assay on UO-31 renal; 14.1% in the assay with TK-10 renal; -4.93% (active) with ACHN renal. The growth was 42.3% in the assay with CAKI-1 renal, 26.3% in the assay with A498 renal, 85.4% in the assay with CCRF-CEM leukemia and 82.8% in the assay on MOLT-4 leukemia.

Turning to `COc1ccc(-c2cc(-c3cc(OC)c(OC)c(OC)c3)c(C#N)c(=O)n2CCCCC(=O)NO)cc1`, the growth was 87.2% with SK-MEL-2 melanoma; 65.5% in the assay with EKVX NSCLC; 66.5% in the assay on SN12C renal; 37.8% in the assay on UO-31 renal; 68.1% in the assay with TK-10 renal; 56.1% with ACHN renal. Besides, the growth was 46.3% in the assay on CAKI-1 renal, 76.7% with A498 renal, 26.7% with CCRF-CEM leukemia and 27.2% with MOLT-4 leukemia.

`CC(C)c1ccc(C(=O)Nc2nc3ccc(O)c(CN(C)C)c3s2)cc1`: the growth in the assay on SK-MEL-2 melanoma was 102%; in the assay on EKVX NSCLC it was 95.8%; with SN12C renal, 90.7%; in the assay with UO-31 renal it was 91.2%; with TK-10 renal, 99.6%; in the assay on ACHN renal, 81.6%. Moreover, the growth in the assay with CAKI-1 renal was 65.4%; in the assay with A498 renal it was 72.3%; with CCRF-CEM leukemia, 73.5%; in the assay on MOLT-4 leukemia, 62.7%.

For the molecule `Cc1ccc2c(n1)C(=O)C(Br)=C(CC(C)C)C2=O`, the growth in the assay on SK-MEL-2 melanoma was 110%; in the assay with EKVX NSCLC it was 104%; in the assay on SN12C renal, 98.8%; with UO-31 renal, 87.2%; in the assay with TK-10 renal, 115%; in the assay with ACHN renal it was 68.6%. In addition, the growth in the assay with CAKI-1 renal was 92.7%; with A498 renal, 106%; in the assay with CCRF-CEM leukemia, 24.2%; in the assay with MOLT-4 leukemia, 19.5%.

Regarding `COc1c(B(O)O)cccc1-c1nc2c(F)cc3[nH]ncc3c2c2c1CCCC2`, the growth in the assay on SK-MEL-2 melanoma was -6.26% (active); in the assay with EKVX NSCLC it was 7.37% (active); in the assay with SN12C renal it was 15.8%; in the assay on UO-31 renal, -1.82% (active); in the assay on TK-10 renal it was 16.2%; in the assay on ACHN renal, 0.144% (active). For the same molecule, the growth in the assay with CAKI-1 renal is -28% (active); in the assay on A498 renal it was -64.6% (active); with CCRF-CEM leukemia, 13.9%; in the assay on MOLT-4 leukemia, 7.73% (active).

As for `CC(O)(c1ccccc1)C(c1ccccc1)C1CCCCN1` (stereo not given), the growth was 117% in the assay on SK-MEL-2 melanoma; 104% in the assay on EKVX NSCLC; 93.1% with SN12C renal; 93.5% in the assay with UO-31 renal; 102% in the assay on TK-10 renal; 107% with ACHN renal. For the same molecule, the growth in the assay on CAKI-1 renal is 102%; in the assay with A498 renal, 106%; in the assay on CCRF-CEM leukemia, 101%; in the assay on MOLT-4 leukemia, 99.7%.
